Measurements from PubChem BioAssay AID1117361 (Southern Research Institute, 2015).
The campaign covered roughly 3,600 compounds. About 900 (25%) were called active. No rule for the calls is given here. Only a sample is shown. Results with a measured potency or affinity are listed apart.

Target: Protein Tat (Human immunodeficiency virus type 1 group M subtype B (isolate HXB2)) (UniProt P04608)
Test: inhibitors of Tat binding to TAR RNA, dose response, counter-screen for Vif-APOBEC3G degradation inhibitor project, biochemical, fluorescence polarization, FAM-labeled TAR RNA (AID 1117361)
Details: outcome: dose series up to 100 µM unless noted; series mostly up to 100 µM

| Structure (SMILES) | outcome |
| --- | --- |
| COc1ccccc1N1CCN(C(=O)C(F)F)CC1 | inactive |
| O=C(NCc1ccc(N2CCCC2=O)cc1)NC1CCCCC1 | inactive |
| Cc1ccc2nc(C3CCN(CC(=O)Nc4ccc5c(c4)OCCO5)CC3)[nH]c2c1 | inactive |
| O=C1NC2(CCCCC2)NN1c1ccccc1 | inactive |
| Cc1cc(C)c2c(c1)[C@@H]1C=CC[C@@H]1[C@H](c1ccc(S(=O)(=O)N3CCOCC3)cc1)N2 | inactive |
| O=C(O)c1ccc2c(c1)C(c1ccccc1)OC2=O (configuration not stated) | inactive |
| CCC(C)NS(=O)(=O)c1ccc(S(=O)(=O)N(CC(=O)Nc2ccccc2)CC2CCCO2)cc1 (configuration not stated) | inactive |
| COc1ccccc1S(=O)(=O)Cc1ccc(C(=O)N2CCN(c3ccccn3)CC2)o1 | inactive |
| CCN1CCN(CCCNC(=O)c2ccc3c(c2)NC(=O)c2ccccc2S3)CC1 | inactive |
| CC1(C)CC(=O)C2=C(C1)N(Cc1ccc(F)cc1)C(=O)C2(NC(=O)c1cccnc1)C(F)(F)F (configuration not stated) | inactive |
| CC(=O)Nn1cc2c(=O)n(C)c(=O)n(C)c2c1 | inactive |
| CCN(CC)CCN1C(=O)c2ccccc2NC1c1ccc(N(C)C)cc1 (configuration not stated) | inactive |
| COc1cc(NC(=O)c2cc3nc(C)cc(C)n3n2)c(OC)cc1Cl | inactive |
| Cc1ccc2c(c1)c(CC(=O)Nc1ccc(C)c(F)c1)c(C(=O)O)n2C | inactive |
| Nc1ccc(-c2nc3cc(N)ccc3n2CCO)cc1 | inactive |
| COc1ccc(S(=O)(=O)NCc2ccccn2)c(Cl)c1Cl | inactive |
| CCN(CC)CCNC(=O)CCn1c(=S)[nH]c2cc3c(cc2c1=O)OCO3 | inactive |
| C=CCn1cc(-c2ccccc2)cc(C#N)c1=O | inactive |
| Cc1ccc(CSc2nc3c(c(N(C)C)n2)CCCC3)cc1 | inactive |
| CCN(CC)CCCNC(=O)CSc1nc(-c2cccs2)cc(C(F)(F)F)n1 | inactive |
| COC(=O)/C=c1\sc2n(c1=O)C(C)=CC(C)(C)N=2 | inactive |
| CCOC(=O)CCC(=O)N1CCOCCN(C(=O)CCC(=O)OCC)CCOCC1 | inactive |
| Cc1ccc(N=Cc2nc(-c3ccc(C)cc3)oc2O)cc1 | inactive |
| CC(C)(C)NC(=O)CSc1nnc(-c2ccccn2)n1Cc1ccccc1 | inactive |

| Structure (SMILES) | outcome |
| --- | --- |
| COc1ccc(CNC(=O)c2c(-c3cc(Cl)c(OC)c(Cl)c3)noc2C)cc1 | inactive |
| OCCCNc1ncnc2c1[nH]c1ccccc12 | inactive |
| CC(=O)Nc1cccc(-c2cc(-c3c(Cl)cccc3Cl)no2)c1 | inactive |
| O=C(CCn1nc(-c2ccccc2)ccc1=O)N1CCCC1 | inactive |
| CN1CCN(S(=O)(=O)c2ccc(NC(=S)NC(=O)c3ccc(Cl)cc3)cc2)CC1 | inactive |
| Cc1cccc(OCCCC(=O)NC(C)c2ccccc2)c1 (configuration not stated) | inactive |
| CCn1c(=O)cc(N2CCC3(CC2)OCCO3)[nH]c1=O | inactive |
| Cn1cc(Cl)c(C(=O)Nc2nc3ccccc3s2)n1 | inactive |
| CCC(C)(c1nnnn1-c1c(C)cccc1C)N(N=O)c1ccccc1Cl (configuration not stated) | inactive |
| CSCCC(NS(=O)(=O)c1ccc2c(c1)oc(=O)n2C)C(=O)NC1CCCc2ccccc21 (configuration not stated) | inactive |
| COc1ccc(S(N)(=O)=O)cc1C(=O)OCC(=O)NC(C)(C#N)C1CC1 (configuration not stated) | inactive |
| O=c1cc(O)nc(SCc2ccccc2Cl)[nH]1 | inactive |
| CSc1nc(N)c(C#N)c(-c2ccccc2Cl)c1C#N | inactive |
| COc1ccc(C2(O)CCN(Cc3nnnn3Cc3ccc(F)cc3)CC2)cc1 | inactive |
| CC(C)(C)NCCCCOc1ccc(F)cc1 | inactive |
| CCOc1ccc(NC(=O)c2ccccc2NS(C)(=O)=O)cc1 | inactive |
| Cc1c(O)nc(SCC(=O)Nc2ccc3c4c(cccc24)CC3)n(-c2ccc(F)cc2)c1=O | inactive |
| CCOc1ccc(NC(=O)Cn2cncc2-c2ccc([N+](=O)[O-])cc2)cc1 | inactive |
| Cc1cc(C)nc(N2N=C(C(C)(C)C)CC2=O)n1 | inactive |
| COc1cc2cc(C(c3nnnn3C3CCCC3)N(C)C3CCCCC3)c(=O)[nH]c2cc1OC (configuration not stated) | inactive |
| COCCn1nnnc1C(c1cc2ccc(C)cc2[nH]c1=O)N(Cc1ccco1)Cc1cccs1 (configuration not stated) | inactive |
| CCCN(CC(=O)Nc1ccccc1OC)C(=O)CSc1ccc(Br)cc1C | inactive |
| CCN(CC)S(=O)(=O)c1ccc(NC(=O)CSc2nnc(-c3cccc(OC)c3)n2C)cc1 | inactive |
| CC(=O)Nc1c(O)nc(SCC(=O)Nc2ccc(C(C)=O)cc2)[nH]c1=O | inactive |

| Structure (SMILES) | outcome |
| --- | --- |
| COc1ccc(NC(=O)CSc2nnc(C)n2Cc2ccccc2)cc1 | inactive |
| COc1cccc(NC(=O)CSc2nnnn2C(C)C)c1 | inactive |
| COc1ccc(NC(=O)CSc2nc(C)cc(C)n2)cc1 | inactive |
| CSc1nc(C)cc(SCC(=O)Nc2ccccc2)n1 | inactive |
| Cc1ccc[n+](CC(=O)c2cc3ccccc3oc2=O)c1 | inactive |
| CCCc1nc(SCc2cccnc2)c2c(=O)n(C)c(=O)n(C)c2n1 | inactive |
| O=C(NCc1ccc2c(c1)OCO2)C1CCCN1C(=O)Nc1ccccc1 (configuration not stated) | inactive |
| CCn1c(=O)oc2cc(NC(=O)CCl)ccc21 | inactive |
| COC(=O)Cn1ncn2c(cc3oc(C)cc32)c1=O | inactive |
| O=C(Cn1c(/C=C/c2ccccc2)nc2ccccc21)Nc1ccc(F)cc1 | inactive |
| O=C(Nc1ccc2nc(-c3ccccc3)[nH]c2c1)c1cccs1 | inactive |
| CCCCN(CCCC)S(=O)(=O)c1ccc(NC(=O)Cc2cccs2)cc1 | inactive |
| CC(C)OCCCNC(=O)c1cccs1 | inactive |
| Cc1ccnc(NS(=O)(=O)c2ccc(NC(=O)Cc3cccs3)cc2)n1 | inactive |
| CN(Cc1cn(C)nc1-c1cccc(Cl)c1)Cc1nccn1C | inactive |
| N#Cc1nc(Cc2ccccc2)oc1NCCCn1ccnc1 | inactive |
| O=C(COc1ccc(F)cc1)Nc1ccc(-n2cnnn2)cc1 | inactive |
| O=C(Nc1ccc2c(c1)OCCO2)N1CCN(c2ccccc2)CC1 | inactive |
| Cn1c(CN2CCCC2)nc2cc(NC(=O)Nc3ccccc3)ccc21 | inactive |
| CCOC(=O)C1CCCN(CCC(=O)Nc2ccc3c(c2)CCC3)C1 (configuration not stated) | inactive |
| CCOC(=O)C1CCN(C(=O)C2CCN(c3nc4ccc(OC)cc4s3)CC2)CC1 | inactive |
| C/C(=C/C(=O)NCc1ccccc1)C(=O)O | inactive |
| CN(C)c1ccc(N/C=C/C(=O)c2ccco2)cc1 | inactive |
| O=C(Nc1ccccc1C(F)(F)F)c1cc(-c2ccc(O)cc2)on1 | inactive |
